Reference: PubChem BioAssay AID2685 (National Center for Advancing Translational Sciences (NCATS), 2010)
Screen size: about 320,000 compounds; about 2,100 (0.66%) were called active. About 53% were inconclusive and are not listed. Calls follow the shape of the dose curve; as a rule, active = well fitted inhibition curve with a large enough effect in the signal ratio, with a control signal flat (not every such curve was filed as active); inconclusive = small, poorly fitted or top-dose-only effect, or effect the other way, or a change in a side signal; inactive = flat fitted curve, though single readings scatter; the % refers to the signal ratio. The sample as a whole holds a higher share of actives than the screen did.
Potency is read from the fitted curve at half-maximal effect.

Assay: qHTS Assay for Lipid Storage Modulators in Drosophila S3 Cells;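 as to cell number change: cells counted by Cell Tracker Red CMTPX staining in the red channel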; as to lipid storage change, negative = inhibition: % is scaled to controls: 0 for no effect and ±100 for the full control effect
Settings: BODIPY lipid droplet fluorescence, 18-24 h, cells fed with added oleic acid; cell number change: measured here: cell count max response; series mostly up to 46.1 µM
Outline: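 Drosophila S3 cells got compounds at several concentrations plus oleic acid (400 uM solution). Laser-scanning cytometry with 488 nm excitation read lipid droplets at 500-530 nm and cells at 575-640 nm. Percent activity was relative to 20 uM Triacsin C.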
With COCCN(CC1CCCN(C2Cc3ccccc3C2)C1)C(=O)CCC(F)(F)F (stereo not drawn) the Potency was “inactive” and the cell number change was 20.2%. For COc1ccc(-n2c(=S)[nH]c3cc(C(=O)NCc4ccccc4)ccc3c2=O)c(OC)c1, the Potency was “inactive” and the cell number change was 8.56%. For O=C(NC(=S)NCc1cccnc1)c1cc2ccccc2o1, the Potency was “inactive” and the cell number change was -19.5%. In the case of O=C1Cc2ccccc2C(=O)N1c1cccc(Cl)c1, the Potency is reported as “inactive” and the cell number change is reported as 10.3%. With CC(C)(C)c1cc(S(=O)(=O)CCc2ccncc2)cc(C(C)(C)C)c1F the Potency was “inactive” and the cell number change was -5.56%. For Cn1c(COc2ccc(Cl)cc2)nnc1SCC(=O)NC1CCCC1, the Potency was 14.6 µM (active) and the cell number change was 17.9%. In the case of Cc1onc(-c2ccccc2Cl)c1C(=O)N1CCCCCC1, the Potency is reported as 25.9 µM (active) and the cell number change is reported as 0.806%. For COCCNc1ncnc2nc[nH]c12, the Potency was “inactive” and the cell number change was 7.15%. With C/C(=N\NC(=O)c1c(C)nc2ccccn12)c1ccc(O)cc1O the Potency was 5.8 µM (active) and the cell number change was 6.25%. With O=C1CC(c2ccc3c(c2)OCCO3)Oc2ccccc21 (stereo not drawn) the Potency was “inactive” and the cell number change was 8.06%. For COc1ccccc1NC(=O)C(C)OC(=O)CCCN=C1NS(=O)(=O)c2ccccc21 (stereo not drawn), the Potency was “inactive”. With O=C(CNc1cccc(S(=O)(=O)N2CCCCCC2)c1)Nc1cccc([N+](=O)[O-])c1 the Potency was 20.6 µM (active) and the cell number change was 20.3%. With CCOC(=O)C1(Cc2cccc(Cl)c2)CCCN(C(=O)c2cn[nH]c2)C1 (stereo not drawn) the Potency was “inactive” and the cell number change was -11.4%. In the case of CCn1cc(CN2CCN(Cc3ccc(OC)c(C)c3C)C(CCO)C2)c(C)n1 (stereo not drawn), the Potency is reported as “inactive” and the cell number change is reported as 2.86%. In the case of O=S(=O)(Nc1ccc(F)cc1)c1ccc(NS(=O)(=O)c2cccs2)cc1, the Potency is reported as 3.66 µM (active) and the cell number change is reported as 5.22%. With C=CCc1ccc(OCCCCNC2CCCC2)c(OC)c1 the cell number change was -17.8% and the lipid storage change, negative = inhibition was -10.2% [at 9.22 µM] (inactive). In the case of Cc1cccc(N2CCN(C(=O)C(Cc3ccccc3)NC(N)=O)CC2)c1C (stereo not drawn), the Potency is reported as “inactive” and the cell number change is reported as -3.7%. For Cc1ccc(NC(=O)c2cccs2)cc1[N+](=O)[O-], the Potency was “inactive” and the cell number change was -1.31%. With Cc1cc(O)c(C(C)C)cc1NS(=O)(=O)c1ccccc1 the Potency was “inactive” and the cell number change was -16.1%. For CCOC(=O)C1CCN(C(=O)c2cccc(N3C(=O)NC4CC3(C)Oc3ccc(C)cc34)c2)CC1 (stereo not drawn), the Potency was “inactive”. With COc1ccc(-c2n[nH]c(=S)n2N)c(OC)c1 the Potency was “inactive” and the cell number change was -28.8%. For C=CCn1c(O)c(C=Nc2ccc(Cc3ccncc3)cc2)c(=O)[nH]c1=S, the Potency was “inactive” and the cell number change was 1.96%. With CSc1nnc(C)c(=O)n1COC(=O)COc1ccc(F)cc1 the Potency was “inactive”. With CCOc1cc(N2CCOCC2)c(OCC)cc1NC(=O)Cn1[nH]c(=O)c2ccccc2c1=O the Potency was “inactive” and the cell number change was 7.32%. With CCOc1ccccc1NC(=O)CSc1nnc(CCC(=O)Nc2ccccc2F)n1C the Potency was “inactive” and the cell number change was -0.293%. For CC(OC(=O)CNC(=O)c1ccc(Cl)cc1)C(=O)NC1CCCCC1C (stereo not drawn), the cell number change was 3.37% and the lipid storage change, negative = inhibition was -18.8% [at 0.0737 µM] (inactive). For CCCCNc1c(-c2cccc(SC3CCCCC3)c2)nc2ccc(Cl)cn12, the Potency was “inactive” and the cell number change was 5.29%. With COCCCNC(=O)c1c(N)n(/N=C/c2ccccn2)c2nc3ccccc3nc12 the Potency was 7.31 µM (active). In the case of COc1ccc(-n2c(=O)c(CCC(=O)N(C)Cc3ccccc3C)nc3ccccc32)cc1, the Potency is reported as “inactive” and the cell number change is reported as 24.8%. For CNc1c(NS(=O)(=O)c2cc(OC)ccc2OC)c(=O)oc2ccccc12, the Potency was “inactive” and the cell number change was -19.8%. With Cc1ccn2c(C(=O)NNC(=O)Nc3ccc(Cl)cc3)c(C)nc2c1 the Potency was “inactive” and the cell number change was -7.08%. With c1ccc(-c2nc(-c3nccc4ccccc34)oc2-c2ccccc2)cc1 the Potency was “inactive” and the cell number change was -5.47%. For Cn1c2c(c(=O)n(C)c1=O)C(NC(=O)c1cccs1)(C(F)(F)F)C(=O)N2 (stereo not drawn), the Potency was “inactive” and the cell number change was -6.48%. For Cc1ccnc2nc(C(=O)Nc3nc(-c4ccccn4)cs3)nn12, the Potency was 1.64 µM (active) and the cell number change was -16%. For O=c1oc2ccc(F)cc2c2c1C1O[C@](c3ccsc3)(Cc3c1ccc1ccccc31)O2, the cell number change was 2.65% and the lipid storage change, negative = inhibition was 17.6% [at 9.22 µM] (inactive). With COC(=O)CNC(=O)CNC(=O)Nc1ccccc1 the Potency was “inactive” and the cell number change was 1.69%. With CC(=O)NC1(C(F)(F)F)C(=O)Nc2c1c(=O)n(C)c(=O)n2C (stereo not drawn) the Potency was “inactive” and the cell number change was -13.1%. For CCC(C)(C)NC(=O)CN(C(=O)c1snc(C(N)=O)c1N)c1ccc2c(c1)OCCO2, the Potency was “inactive” and the cell number change was 19.8%. In the case of Cc1cccc(OCc2cc(-c3ccccc3)no2)c1C, the Potency is reported as “inactive” and the cell number change is reported as 19.4%. With COCCCn1c(C(=O)N2CC(C)OC(C)C2)cc2c(=O)n3cccc(C)c3nc21 (stereo not drawn) the Potency was “inactive” and the cell number change was 0.298%. With O=C(Nc1ncc(Cc2cccc(Cl)c2)s1)C1CCCO1 (stereo not drawn) the Potency was “inactive” and the cell number change was -0.923%. In the case of O=C(NCc1ccc2[nH]c3c(c2c1)CCCC3)c1ccc(S(=O)(=O)N2CCCCC2)cc1, the Potency is reported as “inactive” and the cell number change is reported as -10.5%. With O=C(COc1ccc(S(=O)(=O)N2CCOCC2)cc1)Nc1ccccc1Cl the Potency was 1.84 µM (active) and the cell number change was 7.69%. With Cc1ccsc1/C=N/N=C/c1sccc1C the Potency was 18.4 µM (active) and the cell number change was -16.1%. With O=C(O)c1ccc(-c2nnc(-c3ccccc3)o2)cc1 the Potency was “inactive” and the cell number change was 25.5%. In the case of CC1CN(c2ccc([N+](=O)[O-])cc2F)CCN1C(=O)c1ccco1 (stereo not drawn), the Potency is reported as “inactive” and the cell number change is reported as -3.23%. With COc1cccc2c1cc1c(=O)n(CC(=O)NC3CCCCC3)nc(C)n12 the Potency was “inactive” and the cell number change was -12.9%. With COc1cn(-c2ccccc2)nc1C(=O)OCC(=O)Nc1ccc(C)c(C)c1 the Potency was “inactive” and the cell number change was -22.3%. In the case of O=C(CCN1CCN(C(=O)c2ccccc2)CC1)c1ccc(Br)cc1, the Potency is reported as “inactive” and the cell number change is reported as 16%. For COc1cc(OC)cc(C(=O)N2CCN(C(=O)c3ccc(OC)c(OC)c3)CC2)c1, the Potency was “inactive” and the cell number change was 14.7%. With Cc1ccc(OCCCCN2CCc3ccccc3C2)cc1 the Potency was “inactive” and the cell number change was -8.99%. For COC(=O)c1sc(N)c(C(=O)OC)c1COC(=O)C12CC3CC(CC(O)(C3)C1)C2, the Potency was “inactive” and the cell number change was -15.1%. For COc1nc(OC)nc(N2CCC(C(=O)Nc3cccc4c3CCCC4)CC2)n1, the Potency was “inactive” and the cell number change was -6.45%. In the case of O=C(N/N=C/C=C/c1ccc([N+](=O)[O-])cc1)C1COc2ccccc2O1 (stereo not drawn), the Potency is reported as “inactive” and the cell number change is reported as -22.4%. For COCCN(C(=O)c1ccccc1)c1nc(-c2ccc(OC)cc2)cs1, the Potency was “inactive” and the cell number change was -13.2%. In the case of C[C@H](NC(=O)c1nc[nH]c1C(=O)N[C@@H](C)C(=O)OC(C)(C)C)C(=O)OCc1ccccc1, the Potency is reported as “inactive” and the cell number change is reported as 0.898%. With O=C(COC(=O)CC1CCCC1)Nc1ccc(Cl)cn1 the Potency was “inactive” and the cell number change was 2.11%. With COCC(C)NC(=O)C(C)N1c2cccc3cccc(c23)S1(=O)=O (stereo not drawn) the Potency was “inactive” and the cell number change was 3.31%. For O=C(Nc1c2c(nn1-c1ccccc1)CS(=O)(=O)C2)c1ccc2c(c1)OCO2, the Potency was “inactive” and the cell number change was -19%. In the case of Cc1ccc(C(=O)Nc2nc(-c3ccccn3)cs2)s1, the Potency is reported as 2.06 µM (active) and the cell number change is reported as -8.64%. With O=C(Cn1ccc(C(F)(F)F)n1)N/N=C/c1ccc2c(c1)OCO2 the Potency was “inactive” and the cell number change was 4.92%. In the case of Cc1ccc(S(=O)(=O)NC(=O)Nc2ccc(OC(F)F)cc2)cc1, the Potency is reported as “inactive” and the cell number change is reported as 7.38%. In the case of CC(C)C(=O)Nc1cccc(C(=O)Nc2ccc(S(=O)(=O)N3CCOCC3)cc2)c1, the Potency is reported as 13 µM (active) and the cell number change is reported as -1.62%. With O=C1CCCN1CCNC(=S)Nc1ccccc1 the Potency was “inactive” and the cell number change was -13%. With C=CCNC(=O)c1onc(CSc2nc3ccccc3[nH]2)c1C(=O)NCC=C the Potency was “inactive” and the cell number change was -6.29%. In the case of C=CCn1c(SCc2nc3ccccc3nc2C)nnc1-c1ccoc1C, the Potency is reported as “inactive” and the cell number change is reported as -18.3%. With Cc1nn(S(=O)(=O)N2CCOCC2)c(C)c1Br the Potency was “inactive” and the cell number change was -1.55%. In the case of O=C(c1ccc(F)cc1)C1CCN(C(=O)NCc2ccccc2)CC1, the Potency is reported as “inactive” and the cell number change is reported as 2.65%. In the case of Oc1ccc(-c2nc(-c3ccc(O)c(O)c3)cs2)cc1, the Potency is reported as 0.0116 µM (active) and the cell number change is reported as -11.8%. For O=C(Nc1cccc(S(=O)(=O)N2CCCCC2)c1)c1ccccn1, the Potency was “inactive” and the cell number change was 20.1%. For O=[N+]([O-])c1ccc(/C=N/Nc2nc(N3CCCCC3)nc(N3CCCCC3)n2)cc1, the Potency was “inactive” and the cell number change was -0.784%. For COc1ccc(/C=C/C(=O)NCCc2nc3ccccc3[nH]2)cc1, the Potency was “inactive” and the cell number change was -8.48%. In the case of CC(=O)Nc1ccc(C(=O)Nc2nc(-c3ccccn3)cs2)cc1, the Potency is reported as “inactive”. With C=CCn1c(=N)n(CC(=O)OCC)c2ccccc21 the Potency was “inactive” and the cell number change was 2.48%. With CC(C)Cn1c(CCNC(=O)c2ccco2)nc2ccccc21 the Potency was 3.66 µM (active). With CC(C)CN1CCN(Cc2cnc(N3CCOCC3)s2)CC1CCO (stereo not drawn) the Potency was “inactive” and the cell number change was 24.7%. For CCc1ccc(-c2cc(C)no2)cc1S(=O)(=O)N1CCN(c2ccccc2OC)CC1, the Potency was “inactive” and the cell number change was 23.3%. For COc1ccc([N+](=O)[O-])cc1NC(=O)c1ccccc1N(C)S(C)(=O)=O, the Potency was “inactive” and the cell number change was -12.5%. With Cc1ccccc1NS(=O)(=O)c1ccc(C(=O)N2CCN(S(=O)(=O)c3ccccc3)CC2)cc1 the Potency was 3.26 µM (active) and the cell number change was -28%. For CC1(C)C2CC[C@]1(C)C(=O)N(CCCCN1CCN(c3ccccn3)CC1)C2=O, the Potency was “inactive” and the cell number change was 15.1%. For CC1CN(S(=O)(=O)c2cccc(-c3cn4cccnc4n3)c2)CC(C)O1 (stereo not drawn), the Potency was “inactive” and the cell number change was -27.2%. In the case of O=C(Cn1cnc2c(cnn2-c2ccccc2)c1=O)N1CCOCC1, the Potency is reported as “inactive”. With CC(C)(C)c1ccc(C(=O)CCC(=O)NCc2ccccc2)cc1 the Potency was 14.6 µM (active) and the cell number change was 6.25%. For CCOC(=O)c1ccc(-c2csc(NC(=O)CN3CCC(C)CC3)n2)cc1, the Potency was 2.91 µM (active) and the cell number change was 3.78%. With Cc1ccc(C(=O)C2=C(O)C(=O)N(Cc3cccnc3)C2c2ccc(Cl)cc2)o1 (stereo not drawn) the Potency was “inactive” and the cell number change was 10.8%. For Cn1nccc1NC(=O)COCC(=O)O, the Potency was “inactive” and the cell number change was 11.4%. With O=C(CN1C(=O)/C(=C/c2ccccc2)SC1=S)NC1CCS(=O)(=O)C1 (stereo not drawn) the Potency was “inactive”. In the case of O=C(NCc1ccccc1)c1ccc(Cl)nc1, the Potency is reported as “inactive” and the cell number change is reported as 10%.
